In PubChem BioAssay AID977607 (Broad Institute, 2014) one finds max activation data, which are given here for 55 compounds.

Among all 1,500 compounds or so, about 460 (31%) were called active. Roughly 1% stayed inconclusive and do not appear here. These entries were drawn from the full list. Results with a measured potency or affinity are listed apart. Values without a mark were called inactive.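 Rule for the calls: active = curve reaches 40% activation over neutral controls at an AC40 no higher than the top valid tested concentration; inconclusive = no clear call, values can overlap the other calls; inactive = signal moving opposite to the expected increase, and the rest.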

The experiment is described as follows: GLuc-reported insulin release enhancers, glucose-stimulated beta cells – cell-based, INS-1E, Gaussia luciferase, luminescence, cherry-pick, set 2, dose response (AID 977607).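 Note: 0% = median of the plate neutral control wells.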 As to conditions: INS-1E GLuc insulin secretion reporter, 2-3 h, stronger effect = higher value; at 35 µM, 100% = signal doubled over neutral wells unless noted.
`Cc1ccccc1SC1CCN(C(=O)C2CCC(=O)N(C3CC3)C2)CC1` (stereo not given): the max activation was -25.3%.

With `CCOc1ccc(OCCC(=O)N(CC)CC(=O)NCc2cccs2)cc1`, the max activation was -21% [at 11 µM, 100% = signal doubled over neutral wells].

For the compound `O=C(CC(NC(=O)c1ccccc1)c1ccccc1)Nc1cccc2ccccc12` (stereo not given), the max activation is -27.5%.

For `Nc1[nH]c(C(=O)c2ccccc2)c(-c2c(F)cccc2F)c1C(=O)c1ccc(Cl)c(Cl)c1`, the max activation was 53.9%.

Turning to `C#Cc1cccc(-n2nnc(C(=O)OC)c2-c2ccccc2)c1`, the max activation was -13.8% [at 0.42 µM, 100% = signal doubled over neutral wells].

On to `COC(=O)C1=C(C)NC(=S)NC1c1ccc(OC)cc1` (stereo not given), for which the max activation was -18.4% [at 0.135 µM, 100% = signal doubled over neutral wells].

Take `COc1ccc(CCC(=O)NC2CCC(C)CC2)cc1` (stereo not given): the max activation is -13.6% [at 0.135 µM, 100% = signal doubled over neutral wells].

Take `c1ccc2c(NCC3CCCO3)nc(N3CCCCC3)nc2c1` (stereo not given): the max activation was -16.1% [at 3.8 µM, 100% = signal doubled over neutral wells].

On to `CC1=CC(c2ccccc2)n2nc(NC(=O)CCC(=O)O)nc2N1` (stereo not given), for which the max activation is -12.8% [at 1.2 µM, 100% = signal doubled over neutral wells].

`CC(=O)c1ccc(OCC(=O)N(C2CCCCC2)C2CCS(=O)(=O)C2)cc1` (stereo not given): the max activation is -11% [at 0.0016 µM, 100% = signal doubled over neutral wells].

`COc1cc2c(cc1OC)CN(C(=O)CNS(=O)(=O)c1ccc(C)c(C)c1)CC2`: the max activation was 13.4% [at 11 µM, 100% = signal doubled over neutral wells].

`CCN(Cc1ccccc1)S(=O)(=O)c1ccc(C(=O)Nc2nnc(C)o2)cc1`: the max activation is 39.3% [at 3.8 µM, 100% = signal doubled over neutral wells].

Consider `CN(C)CCCN(C(=O)CCOc1ccccc1)c1nc2ccc(F)cc2s1`, for which the max activation was -14.1% [at 0.015 µM, 100% = signal doubled over neutral wells].

Consider `COc1ccccc1-c1cnc2c(c1)C(=O)N([C@H](C)CO)C[C@@H](C)[C@@H](CN(C)C(C)=O)O2`, for which the max activation is 35.5% [at 0.015 µM, 100% = signal doubled over neutral wells].

Turning to `O=C(NC1CCCCC1)c1cccnc1Sc1ccccc1`, the max activation is -28.1% [at 0.015 µM, 100% = signal doubled over neutral wells].

Regarding `CCCCc1nc(NCCN)c(C#N)c2c1CSC(C)(C)C2`, the max activation is -17.6% [at 0.046 µM, 100% = signal doubled over neutral wells].

For the compound `O=C(NC(=S)NCC1CCCO1)c1ccc(Cl)cc1Cl` (stereo not given), the max activation is -19.4% [at 0.005 µM, 100% = signal doubled over neutral wells].

For `O=C(Nc1ccc(Br)cc1)c1cc2ccccn2n1`, the max activation is -31.1% [at 0.42 µM, 100% = signal doubled over neutral wells].

Consider `O=C(OCc1c(-c2ccccc2)ncc2ccccc12)c1cccs1`, for which the max activation is -36.4% [at 11 µM, 100% = signal doubled over neutral wells].

Turning to `CCc1nc2ccc(C(=O)N(C)CCCN(C)C)cn2c1N(C=O)CCC(C)C`, the max activation was -21.2% [at 1.2 µM, 100% = signal doubled over neutral wells].

On to `O=C(O)CNS(=O)(=O)c1ccc2c(c1)Cc1cc(S(=O)(=O)NCC(=O)O)ccc1-2`, for which the max activation was -16.4% [at 0.0016 µM, 100% = signal doubled over neutral wells].

`Cc1cc(-c2ccc(Br)cc2)n2nc(C)cc2n1`: the max activation was -25.9% [at 0.005 µM, 100% = signal doubled over neutral wells].

`c1ccc(-c2nc(NCC3CC3)nc3ccsc23)cc1`: the max activation was -19.8%.

`COc1cc2[nH]c(-c3ccc(C)cc3)cc(=O)c2cc1OC`: the max activation was -18.5% [at 3.8 µM, 100% = signal doubled over neutral wells].

Regarding `CC(=O)NN1C(=O)c2ccccc2NC1c1ccccc1O` (stereo not given), the max activation is -23.9% [at 0.42 µM, 100% = signal doubled over neutral wells].

Consider `O=C(Cn1nnc(-c2ccccc2)n1)N=Nc1c(O)[nH]c2ccccc12`, for which the max activation is 32.5%.

Take `COc1cc(Cl)c(C)cc1NC(=O)c1ccccc1NC(=O)CN1CCN(C(C)=O)CC1`: the max activation is -25.4% [at 3.8 µM, 100% = signal doubled over neutral wells].

As to `COc1ccc2nc3ccccc3nc2c1NC(=O)c1ccc(Cl)cc1`, the max activation was -10.8% [at 0.046 µM, 100% = signal doubled over neutral wells].

Turning to `COc1cc2c(cc1OC)C(Nc1ccccc1)=NC(C)(C)C2`, the max activation was -20.4% [at 0.005 µM, 100% = signal doubled over neutral wells].

Consider `Cc1cc(Oc2cccnc2)ccc1NC(=O)Cc1cn(C)c2ccccc12`, for which the max activation was -32.7%.

For the compound `Cc1cc(C(=O)NC(C)CCC(C)C)c2ccccc2n1` (stereo not given), the max activation is 29.7% [at 1.2 µM, 100% = signal doubled over neutral wells].

With `O=C(Nc1ccccc1C(=O)N/N=C/c1ccccc1)c1ccco1`, the max activation is -16.8% [at 0.0016 µM, 100% = signal doubled over neutral wells].

Turning to `CCNC(=O)C1(C)CCCN1Cc1cccc(C(F)(F)F)c1` (stereo not given), the max activation is -24%.

Turning to `CCCCNC(=O)C1(C)CCN1C(=O)Cc1cccc2ccccc12` (stereo not given), the max activation was 11.1% [at 0.015 µM, 100% = signal doubled over neutral wells].

In the case of `CCOc1ccc(C(=O)NCC(=O)Nc2cc(C)ccn2)cc1OCC`, the max activation was -21.2% [at 11 µM, 100% = signal doubled over neutral wells].

Turning to `Cn1c(=O)n(Cc2ccccc2Br)c2ccccc21`, the max activation was 20.4% [at 0.0016 µM, 100% = signal doubled over neutral wells].

Turning to `O=c1[nH]nc(-c2ccc(F)cc2)cc1Cc1cccs1`, the max activation is 13.5% [at 3.8 µM, 100% = signal doubled over neutral wells].

Take `Clc1ccc(-c2cc(CN3CCOCC3)no2)cc1`: the max activation was -22.2% [at 11 µM, 100% = signal doubled over neutral wells].

For the compound `CCNc1nc(NCC)nc(N(C)/N=C/c2ccco2)n1`, the max activation was 24.3% [at 11 µM, 100% = signal doubled over neutral wells].

`COc1cc(C(C(=O)NC2CCCC2)N(Cc2ccco2)C(=O)c2snc(C(N)=O)c2N)cc(OC)c1OC` (stereo not given): the max activation was 22.3% [at 0.015 µM, 100% = signal doubled over neutral wells].

For `COc1ccc(C2C3CCCCC3(O)CCN2C(=O)c2cccs2)cc1` (stereo not given), the max activation was -22.1% [at 0.046 µM, 100% = signal doubled over neutral wells].

Turning to `CC1CCC(NCCNC(=O)c2ccco2)CC1` (stereo not given), the max activation is -20.4%.

As to `Cc1cc(Br)c2c(c1)C1(OCCO1)C(=O)N2`, the max activation is -12%.

`CC(=O)c1cccc(NC2c3ncccc3C(=O)N2Cc2ccco2)c1` (stereo not given): the max activation was 50.6% [at 11 µM, 100% = signal doubled over neutral wells].

Consider `O=C1c2cccnc2C(Nc2ccc(F)c(Cl)c2)N1Cc1cccs1` (stereo not given), for which the max activation is -13.1% [at 0.135 µM, 100% = signal doubled over neutral wells].

Regarding `C=CCN1C(=O)CSc2ccc(C(=O)OCC)cc21`, the max activation was -11.5% [at 3.8 µM, 100% = signal doubled over neutral wells].

As for `CCCN(Cc1nnc(-c2ccccc2Cl)o1)C(=O)c1cc2ccccc2o1`, the max activation is -17% [at 11 µM, 100% = signal doubled over neutral wells].

Turning to `Cc1cc(C)cc(N(C(=O)C(F)(F)F)C(C(=O)NC2CCCCC2)c2cccs2)c1` (stereo not given), the max activation is 37.1% [at 0.42 µM, 100% = signal doubled over neutral wells].

Consider `Cc1ccc(S(=O)(=O)N2CCN(C(=O)COC(=O)c3ccc(O)cc3)CC2)c(C)c1`, for which the max activation is -39.9%.

`N#CC1=C(N)Oc2n[nH]c(-c3ccc(F)cc3)c2C1c1cccnc1` (stereo not given): the max activation is 43%.

Consider `O=C(O)Cc1ccc(NS(=O)(=O)c2ccc3c(c2)OCCO3)cc1`, for which the max activation was -23.1% [at 0.0016 µM, 100% = signal doubled over neutral wells].

Turning to `COc1ccc(S(=O)(=O)N(C)CC(=O)Nc2ccc3c(c2)OCCO3)cc1OC`, the max activation was 41.6% [at 0.0016 µM, 100% = signal doubled over neutral wells].

As to `O=C(N=C1SC2CS(=O)(=O)CC2N1c1ccc(F)c(Cl)c1)C1CC1` (stereo not given), the max activation was -16.2% [at 0.046 µM, 100% = signal doubled over neutral wells].

On to `Cc1ccc(NC(=O)c2cc(-c3ccccc3O)n[nH]2)cc1C`, for which the max activation is 17.3%.

For `Cc1cc2nc(-c3ccccc3O)[nH]c2cc1C`, the max activation is -13.8% [at 0.42 µM, 100% = signal doubled over neutral wells].
